PTAP TSG101 blk = qHTS Assay for Iinhibitors of HIV-1 Budding by Blocking the Interaction of PTAP/TSG101; Tumor susceptibility gene 101 protein (Homo sapiens), Q99816; Fluorescence polarization, FITC-PTAP peptide / Tsg101 binding; Potency, µM (doses to about 115 µM), most hits filed as inhibitors; 340,000 tested, under 10 active; AID 493005, 2010; active = well fitted inhibition curve with a large enough effect in the main read-out, with a control signal flat, not every such curve was filed as active; inconclusive = small, poorly fitted or top-dose-only effect, or effect the other way, or a change in a side signal; inactive = no such curve, though single readings can be large or run the other way
Target sequence (Q99816 whole entry, looked up): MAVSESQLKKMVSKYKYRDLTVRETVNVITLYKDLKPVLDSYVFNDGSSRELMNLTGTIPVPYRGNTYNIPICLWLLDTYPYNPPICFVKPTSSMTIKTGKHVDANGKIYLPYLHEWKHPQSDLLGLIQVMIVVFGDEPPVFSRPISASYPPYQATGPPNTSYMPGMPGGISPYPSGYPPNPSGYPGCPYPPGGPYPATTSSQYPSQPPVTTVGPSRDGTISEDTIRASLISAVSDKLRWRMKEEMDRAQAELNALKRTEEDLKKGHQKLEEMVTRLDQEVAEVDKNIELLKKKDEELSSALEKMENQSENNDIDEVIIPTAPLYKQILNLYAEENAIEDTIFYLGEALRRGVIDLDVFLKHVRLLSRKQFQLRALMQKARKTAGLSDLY
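Fluorescence anisotropy tracks displacement of a FITC-tagged PTAP peptide (50 nM) from the Tsg101 binding domain (10 uM), following a 20 min room-temperature incubation at pH 7.5.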
Anesthetic bind = qHTS Assay for Identification of Novel General Anesthetics | apoferritin/1-aminoanthracene competitive binding, fluorescence | Potency, µM (titrated, usually from 77.5 µM), most hits filed as inhibitors | 350,000 compounds, 0.074% hits; also: nearly all actives have a fitted effect of over 20% in size
Target sequence (P02791 2-175 limits assumed): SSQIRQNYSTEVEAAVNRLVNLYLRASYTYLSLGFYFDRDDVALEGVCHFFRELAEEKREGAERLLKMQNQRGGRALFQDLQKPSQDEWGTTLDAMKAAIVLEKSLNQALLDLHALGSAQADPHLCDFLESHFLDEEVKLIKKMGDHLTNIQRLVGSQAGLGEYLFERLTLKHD
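Concentration-response curves derived by four-parameter Hill fitting of normalized fluorescence, where compounds displaced 1-AMA from 10 uM horse apoferritin following a brief 10 min room-temperature incubation; propofol titration acted as positive control.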
Epigenetic reg = Quantitative High-Throughput Screen for Regulators of Epigenetic Control | murine LDR cells, GFP reporter derepression, 30 h | Potency, µM (doses to about 53.9 µM), hits mostly activators | 280,000 compounds, 0.2% hits | AID 1865, 2009; also: nearly all actives have a fitted effect of over 60% in size
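Derepression of a silenced CMV-GFP reporter in murine LDR cells is scored by enumerating GFP-positive cells with a laser-scanning microplate cytometer after 30 hours of treatment at 37 C.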
HTT cytoprotect = qHTS Multiplex Assay to Identify Dual Action Probes in a Cell Model of Huntington: Cytoprotection (ATP); Potency, µM (titrated, usually from 56.4 µM), usual class: activators; 230,000 compounds, 0.14% hits; PC12 HTT-Q103 induced, cytoprotection, ATP luminescence, 40 h; also: nearly all actives have a fitted effect of over 45% in size
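Compounds added alongside 100 nM tebufenozide, which induces toxic Q103 huntingtin exon 1-GFP in stable PC12 cells; surviving cells quantified by luminescent ATP measurement. Medium: phenol red-free DMEM, 5% equine and 5% calf serum.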
HttQ103 aggreg = qHTS Multiplex Assay to Identify Dual Action Probes in a Cell Model of Huntington: Aggregate Formation (GFP) | 220,000 compounds, 1.1% hits | PC12 HttQ103-GFP aggregates, Acumen cytometry, 40 h | Potency, µM (titrated, usually from 46.1 µM), hits mostly inhibitors; also: nearly all actives have a fitted effect of over 60% in size
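Inducible Q103 Huntingtin exon 1–GFP PC12 line, 1500 cells/well in phenol red free DMEM with 5% equine and 5% calf serum. Tebufenozide 100 nM induced expression; compounds titrated; aggregates quantified by cytometry.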
PINK1 expr mod = A Quantitative High throughput Screen to Identify Chemical Modulators of PINK1 Expression. PINK1 immunofluorescence, high-content cytometry, 24 h. Potency, µM (doses to about 76.6 µM), usual class: activators. 410,000 compounds, 0.2% hits. AID 624263, 2012; active = well fitted activation curve with a large enough effect; inconclusive = small, poorly fitted or top-dose-only effect; cell line not stated here; also: nearly all actives have a fitted effect of over 65% in size
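Fluorescence from anti-PINK1 antibody, together with nuclear and cell stains, was scanned on a laser-scanning cytometer. Before staining, stable-line cells were incubated 24 hours with compounds at 5 concentrations; primary antibody 12 h at 10 degrees C.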
Hits are given with their value; 0 = inactive; ? = inconclusive; - = no result given; [ ] = remark or other dose. The sample as a whole holds a higher share of hits than the screen did. Unless noted, calls follow the shape of the dose curve; as a rule, active = well fitted curve in the direction sought with a large enough effect; inconclusive = small, poorly fitted or top-dose-only effect, or another doubt; inactive = no such curve, though single readings can be large; an effect the other way counts as inactive or inconclusive.

SMILES	PTAP TSG101 blk	Anesthetic bind	Epigenetic reg	HTT cytoprotect	HttQ103 aggreg	PINK1 expr mod
O=c1[nH]c2c(-c3nc(-c4ccc(Cl)cc4)cs3)c(O)cn2c2ccccc12	-	-	-	-	-	0
CC(=O)Nc1ccc(/C=C/c2ccncc2)cc1	-	-	-	-	-	0
Cc1nc(C(F)(F)F)c(C(=O)N/N=C(\N)c2ccccn2)s1	0	0	0	0	22µM	0
O=C(COc1nsnc1N1CCOCC1)N/N=C/c1ccccc1O	0	0	0	-	14.1µM	0
CCN(CC)C(=O)CSc1nc(-c2cccs2)cc(-c2cccs2)c1C#N	0	0	35.5µM	0[10 µM]	0	0
CC(=O)N1CCc2cc(S(=O)(=O)NC3CCCc4ccccc43)ccc21 (centres undefined)	0	0	0	0[10 µM]	7.08µM	0
O=C(c1cc(COc2ccc(F)cc2Cl)on1)N1CCCC(OCc2cccnc2)C1 (centres undefined)	0	?	0	0	?	0
CC1(C)CC(N2CCCC2)=CC(=[N+]2CCCCC2)C1	0	0	0	-	8.9µM	0
CC(=O)Nc1ccc(Nc2ncnc3c2cnn3-c2ccccc2)cc1	0	0	0	0	0	0
Cc1cnc(-n2ncc(C(=O)NCCc3cccnc3)c2C)nc1-c1cccs1	-	-	-	-	-	0
Fc1ccc(NC(=S)NNc2ncc(C(F)(F)F)cc2Cl)c(F)c1	0	0	0	0	7.94µM	10µM
CCN1CCN(c2c(/C=C3\SC(=S)N(Cc4ccco4)C3=O)c(C)c(C#N)c(=O)n2C)CC1	?	0	7.1µM	0[10 µM]	0[9.22 µM]	0
NC(=O)c1c(NC(=O)CSc2nnc(-c3ccco3)n2-c2ccccc2)sc2c1CCC2	0	22µM	0	0	0	0
O=[N+]([O-])c1c(Nc2ccccc2)ccc2nonc12	0	0	0	0[10 µM]	0	0
c1ccc2c(c1)[nH]c1c(N3CCC4(CC3)OCCO4)ncnc12	0	0	0	0	13µM	0
Cc1cc(N2C(=O)C(O)=C(C(=O)c3cc4ccccc4o3)C2c2ccc(OC(C)C)cc2)no1 (centres undefined)	0	0	-	-	-	28µM
CCC(Oc1ccc(F)cc1)C(=O)Nc1nc(-c2ccc(F)cc2)ns1 (centres undefined)	-	0	0	-	-	28µM
Cc1cc(C)cc(NCc2cc3c(cc2[N+](=O)[O-])OCO3)c1	0	16µM	0	0	0	0
CN(C)c1ccc(/C=C/c2ccnc3c(N)cccc23)cc1	-	-	-	-	-	0
Cc1cc(C)nc(N/N=C/C2=C(N3CCOCC3)C(=C\c3ccc(Cl)cc3)/CC2)n1	0	0	0	0[10 µM]	0	0
CO[C@H]1[C@H](NC(=O)c2ccco2)c2ccccc2C12CCN(Cc1cccn1-c1ccccn1)CC2	-	-	-	-	-	0
CCCCC(=O)NC(c1ccc(Cl)cc1)c1ccc2cccnc2c1O (centres undefined)	0	-	-	-	-	0
COc1ccc(N2CCN(C(=S)Nc3ccccc3)CC2)cc1	0	0	-	-	-	0
CC(=O)c1c(C)n(-c2ccccc2)c2ccc(O)cc12	0	0	0	0	10µM	0
COC(=O)c1ccc2nc(-c3ccc(Cl)cc3)c(Cc3ccc(OC)cc3C)n2c1	-	-	-	-	-	0
SMILES	PTAP TSG101 blk	Anesthetic bind	Epigenetic reg	HTT cytoprotect	HttQ103 aggreg	PINK1 expr mod
Cc1csc(SCC(=O)NCC2Cc3cc(-c4cncnc4)ccc3O2)n1 (centres undefined)	-	-	-	-	-	0
O=C(c1cc(COc2ccc(F)cc2Cl)on1)N1CCC(OCc2cccnc2)CC1	0	0	0	0	11.2µM	0
COc1cc(C(=O)Nc2nccs2)ccc1OCc1c(C)noc1C	0	0	0	0	0	11µM
Cc1cnc(-n2ncc(C(=O)NCCN3CCOCC3)c2C(C)C)nc1-c1ccc(F)cc1	-	-	-	-	-	0
CC(=O)Cc1nsc(NC(=O)c2ccc(-c3cc(C(F)(F)F)ccc3Cl)o2)n1	0	0	0	0	2µM	5µM
COc1c(N2CCN(C(=S)Nc3ccc(F)cc3)C(C)C2)c(F)cc2c(=O)c(C(=O)O)cn(C3CC3)c12 (centres undefined)	0	0	0	0	0	0
CC(C)(C)NC(=O)C(=O)NNC(=O)c1cccc(F)c1	0	0	0	?	0.63µM	0
CC1=NN(c2ccccc2)C(=O)/C1=C\c1ccc(Br)s1	0	0	0	0[10 µM]	0.71µM	0
S=C(NC1CCCCC1)N1CCc2ccccc2C1	0	0	0	-	7.1µM	0
O=C(/C(=C/c1ccc(Cl)cc1)c1nc2ccccc2[nH]1)c1ccccc1	0	0	0	0	5.01µM	0
COc1ccccc1C(=O)N1c2ccccc2Sc2ccccc21	0	0	0	-	0	0
Cc1ccc(-c2nnc(SCC(=O)c3ccc(Cl)cc3)n2-c2ccccc2)cc1	-	0	0	-	-	0
COc1ccc2c(c1)Sc1ccccc1N2	0	0	0	0[10 µM]	7.94µM	0
CC(C)(C)c1nc(NC(=O)Nc2ccccc2)sc1Br	0	?	0	0	11.2µM	?
Cc1ccc(-n2c(-c3ccccc3)c[n+]3c2CCc2ccccc2-3)c(C)c1	0	0	0	0	3.2µM	?
O=C(Cc1ccc(OCCc2ccccc2)cc1)NO	-	-	-	-	-	0
CC1(C)Cc2c(sc3nc(-c4cccs4)n(N)c(=O)c23)CO1	-	0	0	0	10µM	0
COc1ccccc1-n1cc(CN2CCOc3ccc(CN4C[C@@H](C)O[C@@H](C)C4)cc3C2)cn1	-	-	-	-	-	0
CCC(Oc1ccc(F)cc1)C(=O)Nc1cc(-c2ccc(C)cc2)no1 (centres undefined)	-	0	0	-	-	0
Cc1nn(Cc2ccc(Cl)cc2Cl)c(C)c1NC(=O)c1sc2ccccc2c1Cl	0	0	0	0	0	0
CCOc1ccccc1C(=O)N1c2ccccc2Sc2ccccc21	0	0	0	?	16µM	0
COc1cccc(C(=O)Oc2c(CN3CCOCC3)cc(Cl)c3cccnc23)c1	0	?	4.5µM	0[10 µM]	11µM	0
Cc1ccc(CCNC(=O)CCN2N=C(c3ccc(C)cc3)CCC2=O)cc1	-	0	0	-	-	0
CCC(C)n1c(=S)[nH]c2c(sc3ccc([N+](=O)[O-])cc32)c1=O (centres undefined)	0	0	0	0[10 µM]	10µM	?
CCC(C)Sc1ccc(-c2nc3ccc(C)cn3c2NCc2ccccc2)cc1OC (centres undefined)	?	-	-	-	-	15.8µM
